# Assay outcomes as filed in PubChem.
# hERG WT inh – blocks the wildtype human KCNH2 potassium channel; hit rate 0.37% among 340,000; Q12809; AID 720551; activity change, % at 1.84 µM; U2OS, BacMam KCNH2, thallium flux FluxOr; hits give low values;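 active means maximum activity change below -70%; inconclusive means maximum activity change between -70% and -50%; inactive means maximum activity change above -50%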; further: on the % scale 0 is the no-effect control and ±100 the full control effect
#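 U2OS cells transduced with wild-type KCNH2 virus are loaded with FluxOr dye for 45 min, and thallium flux is measured in kinetic reads before and after stimulation buffer. Rate constants are normalized to DMSO controls.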
# KB-3-1 cytotox – KB-3-1 parental cell cytotoxicity | KB-3-1 viability, CellTiter-Glo ATP luminescence, 72 h | Potency, µM (highest dose often 46.1 µM), hits mostly cytotoxic | hit rate 1.4% among 400,000 | AID 1347075; further: potency means the concentration at half of the fitted maximal effect; on the % scale 0 is the no-effect control and ±100 the full control effect; nearly all actives have a fitted effect of over 60% in size
#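 72 h, 37 °C compound treatment of KB-3-1 parental cells; CellTiter-Glo added, 10 min, luminescence read. Data corrected against DMSO-only plates and normalized before curve fitting.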
# KB-V1 cytotox – KB-V1 MDR subline cytotoxicity. KB-V1 MDR cells viability, CellTiter-Glo, 72 h. Potency, µM (highest dose often 46.1 µM), most hits filed as cytotoxic. hit rate 3.4% among 400,000; further: potency means the concentration at half of the fitted maximal effect; on the % scale 0 is the no-effect control and ±100 the full control effect; nearly all actives have a fitted effect of over 60% in size
#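 KB-V1 MDR subline cells in DMEM (phenol-red free, 10% FBS) exposed to compounds in qHTS concentration series for 72 h at 37 degrees C. Viability read by CellTiter-Glo luminescence; concentration-effect curves fitted after normalization and correction.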
# KCNH2 3.1 inh – blocks the human KCNH2 3.1 channel isoform. hit rate 0.95% among 340,000. AID 720553. activity change, % (tested at about 1.8 µM). U2OS KCNH2 3.1, thallium flux FluxOr; hits give low values;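 active means maximum activity change below -70%; inconclusive means maximum activity change from -70% to -50%; inactive means maximum activity change above -50%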;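 further: thallium influx rate constant from kinetic fluorescence after stimulation buffer; on the % scale 0 is the no-effect control and ±100 the full control effect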
#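 Thallium flux via FluxOr fluorescence (Red40 quencher, 45 min loading) in U2OS cells virally expressing the KCNH2 3.1 isoform (1.77 x 10^8 /mL virus, overnight at 37 C). Rate constants from 2-min kinetic reads post-stimulation, normalised to positive and negative controls.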
# MCF10A rerep – DNA re-replication induction in MCF 10a cells. MCF 10A DNA re-replication, Hoechst nuclear intensity, 48 h. Potency, µM (top dose mostly 46.1 µM), inactives show at the top dose activity, positive = re-replication, usual class: activators. hit rate 2.9% among 350,000; further: potency means the concentration at half of the fitted maximal effect; % of control where 0% means no effect; nearly all actives have a fitted effect of over 50% in size
# SW480 rerep – inducers of DNA re-replication in SW480 colon cancer cells | hit rate 1.8% among 340,000 | SW480 DNA re-replication, Hoechst DNA content imaging, 48 h | Potency, µM (highest dose often 46.1 µM), inactives show at the top dose re-replication activation, actives largely listed as activators; further: potency means the concentration at half of the fitted maximal effect; % of control where 0% means no effect; nearly all actives have a fitted effect of over 55% in size
#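 Cells (250 per well) received 23 nL compound or DMSO by pin tool and were kept 48 hr at 37 C, 5% CO2. Nuclei were then stained with Hoechst for 40 min and scanned for DNA content.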
# * marks the source's active call; other numbers are inactive results; i = inactive; ? = inconclusive; · = no result shown; [ ] = another dose, or the depositor's remark. An excerpt weighted towards active compounds, which were near 7.6% of everything screened. Unless noted, the call rests on the fitted dose curve; in most records, active means well fitted curve in the direction sought with a large enough effect; inconclusive means small, poorly fitted or top-dose-only effect, or another doubt; inactive means no such curve, though single readings can be large; an effect the other way counts as inactive or inconclusive.
SMILES,hERG WT inh,KB-3-1 cytotox,KB-V1 cytotox,KCNH2 3.1 inh,MCF10A rerep,SW480 rerep
C#CCOCCOCCOCCNc1nc(N2CCN(C(=O)Cn3cc(CCO)nn3)CC2)nc(N2CCN(C(=O)[C@H](CCCCN)n3cc(CC(C)O)nn3)CC2)n1 (stereo not given in full),-2,i,?,11,1%,-12%[9.22 µM]
CCCCCCCCOC(=O)C1=C(C)Nc2nnnn2C1c1cccs1 (stereo not given),-1,?,15µM*,1,?,16%
NC(=O)c1cc2ccccc2o/c1=N/NC(=O)c1cccc(Cl)c1,15,i,i,23,-4%,6%
O=C1CC(c2ccccc2)CC(O)=C1C=NC1CCCCC1 (stereo not given),-4,i,6.5µM*,-12,-2%,8%
O=C(CCN1C(=O)c2ccccc2S1(=O)=O)NCc1ccccc1Cl,-2,i,i,-7,2%,32%
CCCCN(C(=O)c1ccc(NC2CC2)c([N+](=O)[O-])c1)c1c(N)n(CCCC)c(=O)[nH]c1=O,-9,i,i,-8,4%,-5%
COc1ccc(CCNC(=O)C(=O)NCC2CCCN2S(=O)(=O)c2ccccc2)cc1 (stereo not given),11,i,i,-9,?,4.6µM*
O=S1(=O)CCN(C2CCCCCCC2)CC1,4,i,i,0,·,·
CCc1ccc(/C=N\NC(=O)c2ccc(Br)o2)s1,-3,i,18µM*,4,1%,14%
CCCn1c(=N)c(C(=O)NC2CCCCC2)cc2c(=O)n3cc(C)ccc3nc21,·,i,i,·,·,·
OC(Cc1ccccc1Br)c1ncc(-c2ccc(Cl)cc2)[nH]1 (stereo not given),·,i,?,·,·,·
O=C(COC(=O)c1ccc(O)cc1O)Nc1ncc(Cl)cc1Cl,-5,i,i,5,10%,-7%
Cc1cccc2cc(C#N)c(SCC(=O)Nc3ccccc3N3CCOCC3)nc12,-10,i,i,6,10%,9%
COC(=O)c1cc(OC)c(OC)cc1NC(=O)C(C)Sc1ccc(C)cc1 (stereo not given),-6,i,?,18,3.7µM*,15%
COc1ccc(-c2nc(C#N)c(N3CCc4ccccc4C3)o2)cc1OC,-2,i,2.1µM*,22,?,7%
CCOC(=O)C1C(=O)OC(C)(C)C1C(C)C(=O)c1ccc(C)cc1 (stereo not given),-33,i,15µM*,17,3%,-5%
CN1CCc2cccc3c2[C@@H]1Cc1ccc(O)c(O)c1-3,·,?,?,·,?,3.7µM*
CC(Oc1coc(CN2CCN(C(=O)c3ccco3)CC2)cc1=O)c1ccccc1 (stereo not given),-15,i,i,-7,1%,-10%
CCCCCCCCCn1c2c(c(=N)c3c1CCC3)CCC2,-5,1µM*,i,-5,?,19%
CCCCCCCNC(=O)C1(CC2CC(c3cccc(Br)c3)=NO2)CCN(C(=O)CCCCCBr)CC1 (stereo not given),-123*,?,i,-96*,?,29%
CCOc1ccc(OCC(O)CNC2CCN(Cc3ccccc3)CC2)cc1 (stereo not given),15,?,16µM*,-13,?,?
C#CCOCCOCCOCCNc1nc(N2CCN(C(=O)CCCCCCCCCCNC(=O)[C@H]([C@@H](C)CC)n3cc(CCCCCN)nn3)CC2)nc(N2CCN(C(=O)CCCCCCCCCCNC(=O)[C@H](CO)n3cc(CCCCCN)nn3)CC2)n1,-21,?,i,1,3%,-4%
CN1CCN(C(CNC(=O)C(=O)Nc2ccccc2)c2ccc3c(c2)OCO3)CC1 (stereo not given),·,i,i,·,·,·
CCCCCc1c(-c2cccc(F)c2)ncn1CCc1ccccc1OC,·,?,8.2µM*,·,·,·
Cc1ccc(S(=O)(=O)Nc2cc(C)cc(CCNC=O)c2C)cc1,0,i,18µM*,5,-3%,1%
CSc1ccc(/C=C/c2nc3ccccc3n2S(=O)(=O)c2cccc(Cl)c2)cc1,·,15µM*,i,·,·,·
Nc1ccn([C@H]2C[C@H](O)[C@@H](CO)O2)c(=O)n1,-16,i,i,7,-15%,1%
CN(C)c1ccc(C=Cc2nccc3ccccc23)cc1,·,9.2µM*,i,·,·,·
CC(C)Cn1cc(C(=O)NCCCN2CCCC2=O)c2c3ccccc3n(C)c2c1=O,7,i,5.8µM*,-3,18%,-1%
